Results filed as inconclusive are left out. A call without a number means that no potency is given here. Unmarked numbers belong to inactive results. The source made the active and inactive calls. Calls follow the shape of the full dose curve.
Molecular target: Beta-2 adrenergic receptor (Homo sapiens) (UniProt P07550)
Experiment: Adrenergic beta2 receptor (ADRB2) small molecule agonists, cell-based qHTS assay (AID 1963593);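 also: CHO cells stably overexpressing human ADRB2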
Conditions: CHO-ADRB2 cells, cAMP HTRF, 30 min; series mostly up to 92.4 µM
Procedure, shortened: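 CHO cells stably over-expressing ADRB2 were plated overnight at 37C, then dosed with compounds plus a stimulation mix containing 100uM IBMX and 25uM Ro-20-1724 for 0.5hr at room temperature. cAMP was measured by HTRF competition, 1hr.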

Sequence of Beta-2 adrenergic receptor (Homo sapiens) (P07550 whole entry, looked up): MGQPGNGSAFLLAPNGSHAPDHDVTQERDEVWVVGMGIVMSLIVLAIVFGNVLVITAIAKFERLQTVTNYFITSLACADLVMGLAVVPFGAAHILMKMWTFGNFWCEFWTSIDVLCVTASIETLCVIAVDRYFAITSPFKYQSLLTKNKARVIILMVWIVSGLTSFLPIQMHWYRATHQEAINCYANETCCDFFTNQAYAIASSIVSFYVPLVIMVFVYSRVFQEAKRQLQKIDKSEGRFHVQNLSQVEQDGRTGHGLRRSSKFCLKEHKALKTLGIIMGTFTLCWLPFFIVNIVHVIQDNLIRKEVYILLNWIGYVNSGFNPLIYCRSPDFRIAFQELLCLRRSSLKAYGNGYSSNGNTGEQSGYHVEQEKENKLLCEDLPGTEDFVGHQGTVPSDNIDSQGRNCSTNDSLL

Row | SMILES | Potency | activation
1 | BrCc1ccc(Br)cc1 | inactive | –
2 | CC1=C2[C@H]3OC(=O)[C@@H](C)[C@@H]3CC[C@@]2(C)C=CC1=O | inactive | –
3 | CC(C)(Cl)Cl | inactive | –
4 | C=CC1CC=CCC1 (stereo not drawn) | inactive | –
5 | CC(C)(C)OOC(C)(C)CCC(C)(C)OOC(C)(C)C | inactive | –
6 | COC(=O)Nc1cccc(OC(=O)Nc2cccc(C)c2)c1 | inactive | –
7 | COC(=O)Cc1ccccc1 | inactive | –
8 | ClC(Cl)(Cl)c1ccccc1 | inactive | –
9 | O=c1c2ccccc2c(=O)c2c1cc(Cl)c1[nH]c3c([nH]c12)c(Cl)cc1c(=O)c2ccccc2c(=O)c13 | inactive | –
10 | CCOC(=O)C1OC1(C)c1ccccc1 (stereo not drawn) | inactive | –
11 | c1ccc(N=Nc2ccccc2)cc1 | inactive | –
12 | CCCCN(CC)c1c([N+](=O)[O-])cc(C(F)(F)F)cc1[N+](=O)[O-] | inactive | –
13 | CCc1cccc(C)c1N(C(=O)CCl)C(C)COC (stereo not drawn) | inactive | –
14 | N#CCNCC#N | inactive | –
15 | CC(C)CON=O | inactive | –
16 | [P]#[In] | inactive | –
17 | Cc1cccc([N+](=O)[O-])c1 | inactive | –
18 | Cc1cccc(N)c1N | inactive | –
19 | O=C(Cl)CCl | inactive | –
20 | Cc1ccc([N+](=O)[O-])cc1 | inactive | –
21 | CC(C)(C#N)N=NC(C)(C)C#N | inactive | –
22 | N#CN=C(N)N | inactive | –

Row | SMILES | Potency | activation
23 | Nc1ccc([As](=O)(O)O)cc1 | inactive | –
24 | c1nc[nH]n1 | inactive | –
25 | CCCSC(=O)Cl | inactive | –
26 | Cl/C=C\C[N+]12CN3CN(CN(C3)C1)C2 | inactive | –
27 | ClC(Cl)(Cl)Br | inactive | –
28 | N#CC1(N=NC2(C#N)CCCCC2)CCCCC1 | inactive | –
29 | COc1ccc(N)cc1 | inactive | –
30 | CCCCCCCCCCOC(=O)c1ccccc1C(=O)OCCCCCCCCCC | inactive | –
31 | CCCC(C)(COC(N)=O)COC(=O)NC(C)C (stereo not drawn) | inactive | –
32 | COC(=O)C(Cl)C(=O)OC | inactive | –
33 | CCCCN(CC)C(=O)SCCC | inactive | –
34 | CCNc1nc(NC(C)C)nc(OC)n1 | inactive | –
35 | CCCCCCCCCCBr | inactive | –
36 | Cc1ccccc1[N+](=O)[O-] | inactive | –
37 | CN(C)CCc1ccc(O)cc1 | inactive | –
38 | COc1cc(OC)nc(Sc2cccc(Cl)c2C(=O)O)n1 | inactive | –
39 | Nc1ccc(Oc2ccc(N)cc2)cc1 | inactive | –
40 | c1ccoc1 | inactive | –
41 | C=CCOC(N)=O | inactive | –
42 | CC(O)CCO (stereo not drawn) | inactive | –
43 | O=C(Cl)OCc1ccccc1 | inactive | –
44 | CC(C)OS(C)(=O)=O | inactive | –

Row | SMILES | Potency | activation
45 | CO[C@@H]1[C@H](OC(=O)NC(=O)CCl)CC[C@]2(CO2)[C@H]1[C@@]1(C)O[C@@H]1CC=C(C)C | – | 4.33% [at 19 µM]
46 | O=[N+]([O-])c1ccccc1O | inactive | –
47 | CNC(=S)S | inactive | –
48 | CCCCCCCCOC(=O)c1ccccc1C(=O)OCCCCCCCC | inactive | –
49 | C=C(C)C#N | inactive | –
50 | CCCCN=C=O | inactive | –
51 | O=[N+]([O-])c1ccccc1 | inactive | –
52 | CCCCC(CC)C(=O)Cl (stereo not drawn) | inactive | –
53 | C#CCO | inactive | –
54 | C#CCOC(=O)/C=C(C)/C=C/CC(C)CCCC(C)C (stereo not drawn) | inactive | –
55 | Brc1ccc(Oc2cc(Br)c(Br)cc2Br)c(Br)c1 | inactive | –
56 | BrCCc1ccccc1 | inactive | –
57 | NNC(=S)NN | inactive | –
58 | COC(=O)c1ccccc1CS(=O)(=O)NC(=O)Nc1nc(OC)cc(OC)n1 | inactive | –
59 | NC(=O)c1cc([N+](=O)[O-])cc([N+](=O)[O-])c1 | inactive | –
60 | COC(C)(C)CCCC(C)C/C=C/C(C)=C/C(=O)OC(C)C (stereo not drawn) | inactive | –
61 | O=c1[nH]c2ccccc2c(=O)o1 | inactive | –
62 | CCCCCCCCCCCOC(=O)c1ccccc1C(=O)OCCCCCCCCCCC | inactive | –
63 | COc1ccc2c3c1O[C@H]1[C@@H](O)C=C[C@H]4[C@@H](C2)N(C)CC[C@@]341 | inactive | –
64 | Clc1ccc(C(Cl)(Cl)Cl)cc1 | inactive | –
65 | CCC1(CC)C(=O)C=CNC1=O | inactive | –
66 | CCCCC1C(=O)NC(=O)N(C2CCCCC2)C1=O (stereo not drawn) | inactive | –

Row | SMILES | Potency | activation
67 | O=[N+]([O-])c1cc(Cl)ccc1Cl | inactive | –
68 | CNC | inactive | –
69 | C1CCC(NC2CCCCC2)CC1 | inactive | –
70 | O=C(O)C(Br)Br | inactive | –
71 | ClCC1CO1 (stereo not drawn) | inactive | –
72 | CCSC(=O)N1CCCCCC1 | inactive | –
73 | CCN(CC)C1CCCCC1 | inactive | –
74 | c1ccc2c(c1)Oc1ccccc1O2 | inactive | –
75 | CCOC(=O)c1ccccc1C(=O)OCC | inactive | –
76 | c1ccc(NNc2ccccc2)cc1 | inactive | –
77 | O=S(=O)(c1ccccc1)c1ccccc1 | inactive | –
78 | C=CCOCC1CO1 (stereo not drawn) | inactive | –
79 | Nc1cnn(-c2ccccc2)c(=O)c1Cl | inactive | –
80 | Cl/C=C/Cl | inactive | –
81 | Clc1ccc(Cl)cc1 | inactive | –
82 | ClCc1ccccn1 | inactive | –
83 | CC(C)CCCCCCOC(=O)c1ccccc1C(=O)OCCCCCCC(C)C | inactive | –
84 | C=CCN1CC[C@]23CCCC[C@H]2[C@H]1Cc1ccc(O)cc13 | inactive | –
85 | Cc1ccc(-c2nc3ccc(C)cn3c2CC(=O)N(C)C)cc1 | inactive | –
86 | COC[C@@H](NC(C)=O)C(=O)NCc1ccccc1 | inactive | –
87 | CCC(=O)c1ccccc1 | inactive | –
88 | CC1COC2(c3ccccc3Cl)c3cc(Cl)ccc3NC(=O)CN12 (stereo not drawn) | inactive | –

From PubChem BioAssay (Tox21)
